# Reference: PubChem BioAssay (NCATS)
# Records with an inconclusive call do not appear. Calls of active or inactive are those of the source. Calls come from the whole dose curve.
# Biological target: Atrial natriuretic peptide receptor 1 (Homo sapiens) (UniProt P16066)
# Assay: Natriuretic polypeptide receptor (hNpr1) antagonism - Pilot screen (AID 1347049)
# Details: hNpr1 cells, antagonist mode cGMP read-out; series mostly up to 57.5 µM
# Method: In order to identify small molecular compounds that inhibit the hNpr1 receptor we developed a high-throughput assay to measure inhibition of the guanylate cyclase activity of the receptor. cGMP production was measured using a circular permutated Firefly luciferase (FLuc) enzyme functionally linked to the cGMP binding domain of human phosphodiesterase 5 (GloSensor technology pGS-40F, (Fan, F. et al. 2008). The cGMP-sensor was expressed in human embryonic kidney 293 (HEK-293) cells and FLuc activity was measured after stimulation with hNrp agonist peptide. hNrp agonists activates the receptor's associated guanylyl cyclase (GC) domain producing cGMP which then binds to the GloSensor resulting in FLuc activation, the enzymatic activity of which can be measured as bioluminescence with addition of luciferin substrate.
# F. Fan, B. F. Binkowski, B. L. Butler, P. F. Stecha, M. K. Lewis, K. V. Wood, Novel genetically encoded biosensors using firefly luciferase. ACS Chem Biol 3, 346-351 (2008).
# This assay was initially piloted by testing with a small diversity library of compounds with known pharmacological activity.
# PROTOCOL TABLES (as described by Inglese J, Shamu CE and Guy RK. 2007)
# SEQUENCE No. (e.g., 1, 2, 3, etc.); […] (e.g., Cells, Incubation, Reagent, etc.); VALUE and DESCRIPTION.
# 1. Cells. Seed 1500 HEK293 cGMP-sensor cells expressing hNpr1 per well in 4uL into Greiner 1536-well white/solid bottom high base, tissue culture-treated plates.
# 2. Incubation. Incubate plated cells at 37C in 5% CO2, 95% RH overnight.
# 3. Reagent. Add 1uL per well GloSensor reagent from Promega (2% final concentration) or CO2 independent media vehicle control to respective columns of Greiner 1536-well plates.
# 4. Incubation. Incubate plated cells at room temperature for 2 h, protect from light.
# 5. Compounds. Library compounds and A-71915 control added at 23 nL per well, transferred by Pin Tool.
# 6. Incubation. Incubate plated cells for 30 min. at room temperature, protect from light.
# 7. Detector. GloSensor baseline pre-read luminescence measured using CCD-based camera (Viewlux).
# 8. Compound. Add 1uL of hNppA peptide to 0.1 nM final concentration to stimulate hNpr1 or CO2 independent media as vehicle control.
# 9. Incubation. Incubate treated cells at room temperature for 20 min., protect from light.
# 10. Detector. GloSensor post-hNppA luminescence measured using CCD-based camera (Viewlux).
# NOTES (numbers refer to Sequence numbers above)
# 1. HEK293 cells expressing hNpr1 and GIP/pGS-40F grown to 85-95% confluence (48-72 h) in T175 culture flasks (CO2 independent media supplemented with 10% FBS, 1% Pen/Strep antibiotics and 1 ug/mL puromycin). Trypsinize and harvest cells from T175 culture flasks and filter through 40 um cell strainer. Cells counted with Invitrogen Countess (30,000,000 - 50,000,000 cells/flask). Cells diluted to a final concentration of 375 cells/uL in CO2 independent media and a Millipore multidrop used to dispense 1500 cells per well (4uL/well) into 9 x 1536-well Greiner White/Solid bottom, high base tissue-culture treated (TC) plates and one Aurora 1536-well Black/Clear bottom, low base, TC plate (for visual inspection of cell health throughout the duration of the assay).
# 2. Cells incubated overnight at ambient temperature, 24 h. at 37C in 95% RH incubator protected from light, covered with metal lid with gas-exchange holes.
# 3. Prepare GloSensor Reagent (Promega): Reconstitute GloSensor luciferase substrate by adding 8.2mL Hepes buffer to 250mg substrate, mix well, protect from light and stored at -80C. Prepare a fresh 12% GloSensor solution in CO2 independent supplemented plating media (see above). Mix well and store at ambient temperature, protected from light. 1uL 12% GloSensor Luciferase Reagent added (2% final concentration) to respective columns of 9 x 1536-well Greiner plate with BioRaptr, 1uL CO2 independent plating media added to respective columns as vehicle control with BioRaptr.
# 4. […]
# Atrial natriuretic peptide receptor 1 (Homo sapiens), sequence (P16066 whole entry, looked up): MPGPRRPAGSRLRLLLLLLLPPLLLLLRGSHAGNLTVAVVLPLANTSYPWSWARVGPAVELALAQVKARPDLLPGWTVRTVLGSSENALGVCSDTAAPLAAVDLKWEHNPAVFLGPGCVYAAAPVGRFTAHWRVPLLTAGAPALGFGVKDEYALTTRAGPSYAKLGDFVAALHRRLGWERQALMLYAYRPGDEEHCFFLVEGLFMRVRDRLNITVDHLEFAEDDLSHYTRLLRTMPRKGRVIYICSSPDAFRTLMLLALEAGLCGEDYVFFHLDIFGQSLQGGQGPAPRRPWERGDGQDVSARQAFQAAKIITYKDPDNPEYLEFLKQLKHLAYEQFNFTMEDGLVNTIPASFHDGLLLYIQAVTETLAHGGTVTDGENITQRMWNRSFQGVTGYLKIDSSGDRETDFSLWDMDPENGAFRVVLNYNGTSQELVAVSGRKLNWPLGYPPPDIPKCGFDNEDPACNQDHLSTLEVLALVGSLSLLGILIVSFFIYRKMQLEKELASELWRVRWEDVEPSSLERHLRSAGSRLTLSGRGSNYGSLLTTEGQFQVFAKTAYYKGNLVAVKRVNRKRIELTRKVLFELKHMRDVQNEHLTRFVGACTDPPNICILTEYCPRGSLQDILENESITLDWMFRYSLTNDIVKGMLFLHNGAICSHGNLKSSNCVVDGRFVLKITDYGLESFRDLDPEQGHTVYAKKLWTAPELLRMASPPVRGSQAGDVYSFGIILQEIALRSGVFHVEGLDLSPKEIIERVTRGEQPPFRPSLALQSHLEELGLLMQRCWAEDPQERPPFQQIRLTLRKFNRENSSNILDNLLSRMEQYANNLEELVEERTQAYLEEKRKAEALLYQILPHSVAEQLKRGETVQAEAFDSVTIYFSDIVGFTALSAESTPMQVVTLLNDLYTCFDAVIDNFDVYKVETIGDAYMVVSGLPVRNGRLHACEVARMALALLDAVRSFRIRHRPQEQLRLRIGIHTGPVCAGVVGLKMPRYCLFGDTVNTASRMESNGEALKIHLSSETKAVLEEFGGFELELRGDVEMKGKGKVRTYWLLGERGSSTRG
row,SMILES,outcome
1,N[C@@H]1CONC1=O,inactive
2,O=C(Nc1nc2ccccc2n1CCN1CCOCC1)c1cccc([N+](=O)[O-])c1,inactive
3,Oc1ccc(C2CNCCc3c2cc(O)c(O)c3Cl)cc1 (stereo not given),inactive
4,CNC[C@H](O)c1cccc(O)c1,inactive
5,OC(CCN1CCCCC1)(c1ccccc1)C1CC2C=CC1C2 (stereo not given),inactive
6,CC(C)(C)NCC(O)c1ccc(O)c(CO)c1 (stereo not given),inactive
7,NCCCC(N)(C(=O)O)C(F)F (stereo not given),inactive
8,CN1CCN(CCCN2c3ccccc3Sc3ccc(C(F)(F)F)cc32)CC1,inactive
9,Cc1[nH]c(=O)c(C#N)cc1-c1ccncc1,inactive
10,Nc1ccc(S(=O)(=O)Nc2ccnn2-c2ccccc2)cc1,inactive
11,NC(=O)c1cnccn1,inactive
12,Cc1ccc(N(CC2=NCCN2)c2cccc(O)c2)cc1,inactive
13,Cc1cccc(-c2[nH]c(C(C)(C)C)nc2-c2ccc3nccnc3c2)n1,inactive
14,O=C1CCc2cc(OCCCCc3nnnn3C3CCCCC3)ccc2N1,inactive
15,O=NN(CCCl)C(=O)NCCCl,inactive
16,CC(=O)Oc1ccccc1C(=O)O,inactive
17,CCC(C)N(C)C(=O)c1cc2ccccc2c(-c2ccccc2Cl)n1 (stereo not given),inactive
18,NNCCc1ccccc1,inactive
19,O=C(O)COCCN1CCN(C(c2ccccc2)c2ccc(Cl)cc2)CC1 (stereo not given),inactive
20,N=c1nc(N2CCCCC2)cc(N)n1O,inactive

row,SMILES,outcome
1,CCN(CC)CCCC(C)Nc1ccnc2cc(Cl)ccc12 (stereo not given),inactive
2,CC(C)NCC(O)COc1ccc(COCCOC(C)C)cc1 (stereo not given),inactive
3,CC(C)(Sc1ccc(CCN(CCCCC2CCCCC2)C(=O)NC2CCCCC2)cc1)C(=O)O,inactive
4,NS(=O)(=O)c1cc2c(cc1Cl)NC=NS2(=O)=O,inactive
5,Cn1cnc([N+](=O)[O-])c1Sc1ncnc2nc[nH]c12,inactive
6,O=C1CCC(N2C(=O)c3ccccc3C2=O)C(=O)N1 (stereo not given),inactive
7,Nc1nc2ccc(OC(F)(F)F)cc2s1,inactive
8,NC[C@H](O)c1ccc(O)c(O)c1,inactive
9,OC(CN1CCC(Cc2ccc(F)cc2)CC1)c1ccc(Cl)cc1 (stereo not given),inactive
10,Cc1cn[nH]c1,inactive
11,CCCCNc1cc(C(=O)O)cc(S(N)(=O)=O)c1Oc1ccccc1,inactive
12,CCOC(=O)C1=C[C@]2(CC)CCCN3CCc4c(n1c1ccccc41)[C@@H]32,inactive
13,CCn1cc(C(=O)O)c(=O)c2cc(F)c(N3CCNC(C)C3)c(F)c21 (stereo not given),inactive
14,CC(C[N+](C)(C)C)OC(N)=O (stereo not given),inactive
15,Nc1ncnc2nc(-c3ccc(N4CCOCC4)nc3)cc(-c3cccc(Br)c3)c12,inactive
16,O=c1[nH]cnc2[nH]ncc12,inactive
17,C[C@]12CCC(=O)C=C1CC[C@@H]1[C@@H]2[C@@H](O)C[C@@]2(C)[C@H]1CC[C@]2(O)C(=O)CO,inactive
18,CCOC(=O)N1CCC(=C2c3ccc(Cl)cc3CCc3cccnc32)CC1,inactive
19,NCCc1ccc(O)c(O)c1,inactive
20,Cc1oncc1C(=O)Nc1ccc(C(F)(F)F)cc1,inactive
